Laboratory results as given in publication PMC5540273 (PLoS ONE, 2017).

System: T1, MEK1
T1 construct: gene MAP2K1
Conditions: concentration: 1 μM,replicates: in singlicate; n = 1
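Further: KINOMEscan kinase panel screen.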

`CC(=O)Nc1ccc(-c2cc3ncnc(SCC(=O)O)c3s2)cc1` and `NC(=O)c1ccc(-c2cc3ncnc(SCC(=O)O)c3s2)cc1` are the same in “%Inh” value: 0% for the first, 0% for the second.

First: Cn1ccc2ncnc(Oc3ccc(NC(=O)Nc4cc(C(C)(C)C)on4)c(Cl)c3)c21
Second: Cn1ccc2ncnc(Oc3ccc(NC(=O)Nc4cccc(C(F)(F)F)c4)c(Cl)c3)c21
The “%Inh” value of the first is higher: 23% for the first, 0% for the second.

`O=C(Nc1cccc(Oc2ccc3nccn3n2)c1)Nc1cccc(C(F)(F)F)c1` and `Cn1ccc2ncnc(Oc3ccc(NC(=O)Nc4cccc(C(F)(F)F)c4)c(F)c3)c21` are the same in “%Inh” value: 0% for the first, 0% for the second.

`COC(=O)c1cccc(NC(=O)NC2CCN(c3ccnc(NCc4ccc(F)cc4)n3)CC2)c1` [GSK1379860] and `COc1ccc(Nc2nccc(N3CCC(NC(=O)c4cccc(C#N)c4)C3)n2)cc1` (centres unmarked) [GSK1379730] are the same in “%Inh” value: 0% for the first, 0% for the second.

Compared with `CN(c1cccc(CNc2nc(Nc3ccc4c(c3)CC(=O)N4)ncc2C(F)(F)F)c1)S(C)(=O)=O`, `CN(c1ccccc1CNc1nc(Nc2ccc3c(c2)CC(=O)N3)ncc1C(F)(F)F)S(C)(=O)=O` is higher in “%Inh” value: 0% for the first, 1% for the second.

First: C[C@@H](Oc1cc(-n2cnc3cc(-c4cnn(C)c4)ccc32)sc1C(N)=O)c1ccccc1Cl [GSK580432]
Second: C[C@@H](Oc1cc(-n2cnc3ccc(-c4ccncc4)cc32)sc1C(N)=O)c1ccccc1Cl [GSK483724]
The “%Inh” value of the first is lower: 0% for the first, 49% for the second.

Compared with `COC(=O)Nc1nc2cc(Oc3ccc(NC(=O)Nc4cc(C(F)(F)F)ccc4Cl)cc3)ccc2[nH]1.Cl` [GW697465], `COc1cc2nccc(Nc3ccc(Oc4ccccc4)cc3)c2cc1OC.Cl` [GI261656] is higher in “%Inh” value: 25% for the first, 96.9% for the second.

First: O=c1[nH]cc(-c2ccc(O)cc2)c2sc(-c3ccncc3)cc12 [GSK1033723]
Second: CS(=O)c1ccc(-c2coc3ccc(-c4n[nH]c(=O)o4)cc23)cc1 (centres unmarked)
The “%Inh” value of the first is lower: 0% for the first, 17% for the second.

Going from `C[C@@H]1CCN(C(=O)N2CCCC2)C[C@@H]1N(C)c1ncnc2[nH]ccc12` to `Cl.Cl.NC[C@H](CC1CCCCC1)NC(=O)c1ccc(-c2ccnc3[nH]ccc23)s1` [GSK1581428], the “%Inh” value falls from 18% to 0%.

Going from `CSc1nccc(-c2c(-c3ccc(F)cc3)ncn2CCCN2CCOCC2)n1.Cl` [SB-217146] to `Cc1n[nH]c2cc(Nc3ccnc(Nc4cccc(CN5CCOCC5)c4)n3)ccc12` [GW682569], the “%Inh” value falls from 30% to 14%.

Going from `CC(=O)Nc1nc2cnc(Nc3cc(NC(=O)c4cccc(CC(C)(C)C#N)c4)ccc3C)nc2s1` to `COc1cc2c(Nc3ccc(NC(=O)c4ccccc4)cc3)ncnc2cc1OCCCN1CCOCC1` [GSK301329], the “%Inh” value rises from 6% to 86%.

Compared with `CS(=O)(=O)Nc1ccc(-c2ccnc3[nH]ccc23)cc1` [GSK993273], `Cl.Nc1n[nH]c2cc(-c3ccccn3)ccc12` [GSK2189892] is lower in “%Inh” value: 60% for the first, 2% for the second.

Going from `O=C(NOCC1CC1)c1cc(Br)c(F)c(F)c1Nc1ccc(I)cc1Cl` to `COc1cccc(C2=C(Nc3cccc(Cl)c3)C(=O)NC2=O)c1` [SB-341556], the “%Inh” value falls from 31% to 0%.

Compared with `O=C1NCCc2[nH]c(-c3ccncc3)cc21`, `Cn1cc(-c2cccc3c(N)c(C(N)=O)nnc23)cn1` is lower in “%Inh” value: 8% for the first, 5% for the second.

Compared with `COc1cccc(CNC(=O)NC2CCN(c3ccnc(Nc4cc(OC)c(OC)c(OC)c4)n3)C2)c1` (centres unmarked) [GSK1379765], `CN(c1ccc2c(c1)nc(NCc1ccc(F)cc1)n2C)c1ccnc(Nc2ccc(CS(C)(=O)=O)cc2)n1.Cl` [GW813244] is lower in “%Inh” value: 17% for the first, 14% for the second.

`Cc1ccc(CC(=O)N2CCc3cc(-c4cn(C)c5ncnc(N)c45)ccc32)cc1` [GSK2634758] and `Cc1nnc(-c2ccc3occ(-c4ccc(S(C)=O)cc4)c3n2)o1` (centres unmarked) are the same in “%Inh” value: 0% for the first, 0% for the second.

Going from `Cl.c1ccc(Oc2ccc(Nc3ccnc4cc(-c5ccc(CN6CCNCC6)o5)ccc34)cc2)nc1` [GW567142] to `OCCn1cc(-c2cnc3nnn(Cc4ccc5ncccc5c4)c3n2)cn1`, the “%Inh” value falls from 87% to 0%.

`CC(C)S(=O)(=O)N1CCN(Cc2ccc3c(c2)nc(NC(=O)c2ccsc2)n3C[C@H](O)c2ccccc2)CC1` [GW635815] and `CCn1c(-c2nonc2N)nc2cncc(CNC3CCNCC3)c21.Cl` [SB-747651] are the same in “%Inh” value: 0% for the first, 0% for the second.

With `CCCC(=O)Nc1n[nH]c2ncccc12` [SB-601436] the “%Inh” value was 0%.

System: T2, MEK2
T2 construct: gene MAP2K2
Conditions: concentration: 1 μM,replicates: in singlicate; n = 1

Going from `CC(=O)Nc1ccc(-c2cc3ncnc(SCC(=O)O)c3s2)cc1` to `NC(=O)c1ccc(-c2cc3ncnc(SCC(=O)O)c3s2)cc1`, the “%Inh” value rises from 0% to 34%.

Compared with `Cn1ccc2ncnc(Oc3ccc(NC(=O)Nc4cc(C(C)(C)C)on4)c(Cl)c3)c21`, `Cn1ccc2ncnc(Oc3ccc(NC(=O)Nc4cccc(C(F)(F)F)c4)c(Cl)c3)c21` is lower in “%Inh” value: 41% for the first, 25% for the second.

First: O=C(Nc1cccc(Oc2ccc3nccn3n2)c1)Nc1cccc(C(F)(F)F)c1
Second: Cn1ccc2ncnc(Oc3ccc(NC(=O)Nc4cccc(C(F)(F)F)c4)c(F)c3)c21
The “%Inh” value of the first is lower: 7% for the first, 29% for the second.

`COC(=O)c1cccc(NC(=O)NC2CCN(c3ccnc(NCc4ccc(F)cc4)n3)CC2)c1` [GSK1379860] and `COc1ccc(Nc2nccc(N3CCC(NC(=O)c4cccc(C#N)c4)C3)n2)cc1` (centres unmarked) [GSK1379730] are the same in “%Inh” value: 0% for the first, 0% for the second.

Compared with `CN(c1cccc(CNc2nc(Nc3ccc4c(c3)CC(=O)N4)ncc2C(F)(F)F)c1)S(C)(=O)=O`, `CN(c1ccccc1CNc1nc(Nc2ccc3c(c2)CC(=O)N3)ncc1C(F)(F)F)S(C)(=O)=O` is lower in “%Inh” value: 43% for the first, 0% for the second.

`C[C@@H](Oc1cc(-n2cnc3cc(-c4cnn(C)c4)ccc32)sc1C(N)=O)c1ccccc1Cl` [GSK580432] and `C[C@@H](Oc1cc(-n2cnc3ccc(-c4ccncc4)cc32)sc1C(N)=O)c1ccccc1Cl` [GSK483724] are the same in “%Inh” value: 0% for the first, 0% for the second.

Compared with `COC(=O)Nc1nc2cc(Oc3ccc(NC(=O)Nc4cc(C(F)(F)F)ccc4Cl)cc3)ccc2[nH]1.Cl` [GW697465], `COc1cc2nccc(Nc3ccc(Oc4ccccc4)cc3)c2cc1OC.Cl` [GI261656] is higher in “%Inh” value: 0% for the first, 92.5% for the second.

First: O=c1[nH]cc(-c2ccc(O)cc2)c2sc(-c3ccncc3)cc12 [GSK1033723]
Second: CS(=O)c1ccc(-c2coc3ccc(-c4n[nH]c(=O)o4)cc23)cc1 (centres unmarked)
The “%Inh” value of the first is lower: 0% for the first, 18% for the second.

First: C[C@@H]1CCN(C(=O)N2CCCC2)C[C@@H]1N(C)c1ncnc2[nH]ccc12
Second: Cl.Cl.NC[C@H](CC1CCCCC1)NC(=O)c1ccc(-c2ccnc3[nH]ccc23)s1 [GSK1581428]
The “%Inh” value of the first is lower: 0% for the first, 17% for the second.

Going from `CSc1nccc(-c2c(-c3ccc(F)cc3)ncn2CCCN2CCOCC2)n1.Cl` [SB-217146] to `Cc1n[nH]c2cc(Nc3ccnc(Nc4cccc(CN5CCOCC5)c4)n3)ccc12` [GW682569], the “%Inh” value falls from 43% to 0%.

First: CC(=O)Nc1nc2cnc(Nc3cc(NC(=O)c4cccc(CC(C)(C)C#N)c4)ccc3C)nc2s1
Second: COc1cc2c(Nc3ccc(NC(=O)c4ccccc4)cc3)ncnc2cc1OCCCN1CCOCC1 [GSK301329]
The “%Inh” value of the first is lower: 6% for the first, 86% for the second.

Compared with `CS(=O)(=O)Nc1ccc(-c2ccnc3[nH]ccc23)cc1` [GSK993273], `Cl.Nc1n[nH]c2cc(-c3ccccn3)ccc12` [GSK2189892] is lower in “%Inh” value: 71% for the first, 0% for the second.

Going from `O=C(NOCC1CC1)c1cc(Br)c(F)c(F)c1Nc1ccc(I)cc1Cl` to `COc1cccc(C2=C(Nc3cccc(Cl)c3)C(=O)NC2=O)c1` [SB-341556], the “%Inh” value falls from 58% to 0%.

Going from `O=C1NCCc2[nH]c(-c3ccncc3)cc21` to `Cn1cc(-c2cccc3c(N)c(C(N)=O)nnc23)cn1`, the “%Inh” value falls from 26% to 21%.

Going from `COc1cccc(CNC(=O)NC2CCN(c3ccnc(Nc4cc(OC)c(OC)c(OC)c4)n3)C2)c1` (centres unmarked) [GSK1379765] to `CN(c1ccc2c(c1)nc(NCc1ccc(F)cc1)n2C)c1ccnc(Nc2ccc(CS(C)(=O)=O)cc2)n1.Cl` [GW813244], the “%Inh” value rises from 5% to 37%.

`Cc1ccc(CC(=O)N2CCc3cc(-c4cn(C)c5ncnc(N)c45)ccc32)cc1` [GSK2634758] and `Cc1nnc(-c2ccc3occ(-c4ccc(S(C)=O)cc4)c3n2)o1` (centres unmarked) are the same in “%Inh” value: 0% for the first, 0% for the second.

Compared with `Cl.c1ccc(Oc2ccc(Nc3ccnc4cc(-c5ccc(CN6CCNCC6)o5)ccc34)cc2)nc1` [GW567142], `OCCn1cc(-c2cnc3nnn(Cc4ccc5ncccc5c4)c3n2)cn1` is lower in “%Inh” value: 90.9% for the first, 0% for the second.

Compared with `CC(C)S(=O)(=O)N1CCN(Cc2ccc3c(c2)nc(NC(=O)c2ccsc2)n3C[C@H](O)c2ccccc2)CC1` [GW635815], `CCn1c(-c2nonc2N)nc2cncc(CNC3CCNCC3)c21.Cl` [SB-747651] is higher in “%Inh” value: 0% for the first, 1% for the second.

In the case of `CCCC(=O)Nc1n[nH]c2ncccc12` [SB-601436], the “%Inh” value is reported as 13%.
